Rows were chosen to be rich in hits. Some 4.4% of all compounds tested hit in one or more screens of this group.
tim10-1 inh: growth inhibitors of tim10-1 mutant yeast; S. cerevisiae tim10-1 ts strain growth, BacTiter-Glo, 24 h; inhibition, % at 20 µM; hit rate 2.2% among 330,000; AID 463190;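 active = inhibition of at least 40%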;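 also: mutant grown at 25 °C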
Mot1-301 SUMO: SUMOylation pathway inhibition by Mot1-301 growth rescue | hit rate 1% among 320,000 | S. cerevisiae Mot1-301 growth rescue, ATP luminescence, 38.5C; percent above DMSO median, 100 means doubled | growth rescue, % at 18.8 µM | AID 2716;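 active = every valid replicate shows activation above 250% relative to neutral control wells; inactive = the rest, any valid replicate at or below 250%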
tim23-1 inh: tim23-1 yeast growth inhibition; S. cerevisiae tim23-1 growth, BacTiter-Glo luminescence, 24 h; hit rate 1.3% among 330,000; inhibition, % at 20 µM;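 active = growth inhibition of the mutant yeast at or above 50%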;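 also: temperature-sensitive mutant grown at 25 °C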
PfHsp90 yeast 2: reduces growth (ATP signal) of yeast expressing P. falciparum Hsp90; inhibition, % at 9.4 µM; hit rate 0.32% among 310,000; S. cerevisiae expressing PfHsp90, BacTiter-Glo ATP, 48 h; yeast lacking PDR1 and PDR3 efflux regulators;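 active = every replicate shows inhibition above about 80%, whatever the replicate mean, limit read from the data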
TIM10 inh: growth inhibitors of TIM10 yeast strain. S. cerevisiae TIM10 strain growth, BacTiter-Glo luminescence, 24 h. inhibition, % at 10 µM. hit rate 1.4% among 330,000. AID 463195;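 active = inhibition of 40% or more at the single tested concentration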;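 also: wild-type TIM10 isogenic control strain grown at permissive 25 °C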
tim10-1 confirm: tim10-1 yeast growth inhibition, confirmed | hit rate 56% among 7,400 | shares compounds with tim10-1 inh | S. cerevisiae tim10-1 ts strain growth, BacTiter-Glo, 24 h | AID 463213 | inhibition, % at 20 µM;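 active = inhibition of yeast growth at or above a set limit in either of two repeat tests at 20 µM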;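 also: tim10-1 mutant grown at permissive 25 °C to find synthetic lethal compounds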
tim10 confirm: confirmation of TIM10 yeast growth inhibitors; shares compounds with TIM10 inh; S. cerevisiae tim10 strain growth, BacTiter-Glo luminescence, 24 h; inhibition, % at 10 µM; hit rate 63% among 4,600;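 active = inhibition of yeast growth at or above a set limit in either of two replicates at 10 µM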; also: this counterscreen used the strain with wild-type TIM10
tim23-1 conf: tim23-1 yeast growth inhibition, confirmed | AID 463218 | shares compounds with tim23-1 inh | S. cerevisiae tim23-1 growth, BacTiter-Glo luminescence, 24 h | inhibition, % at 20 µM | hit rate 83% among 4,400;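 active = inhibition above about 39% in either of two replicate wells at 20 µM, limit read from the data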;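 also: temperature-sensitive tim23-1 mutant grown at 25 °C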
Large screens that a line does not name were inactive (follow-up assays come after a bar, where shown).

CC[C@@H]1CC=C[C@H]2[C@H]1C(=O)N(Cc1ccccc1)[C@H]2c1cc(C)ccc1F	tim10-1 inh 55, tim23-1 inh 51, TIM10 inh 50 (no result: Mot1-301 SUMO, PfHsp90 yeast 2) | tim10-1 confirm 35 | tim10 confirm 38 | tim23-1 conf 54
c1ccc(-c2n[nH]c3c2CCC3)cc1	none
COc1ccc(NC(=O)/C(Cl)=C(/Cl)S(=O)Cc2ccccc2)cn1 (centres undefined)	tim10-1 inh 49, tim23-1 inh 86, PfHsp90 yeast 2 119, TIM10 inh 69 | tim10-1 confirm 34 | tim10 confirm 84 | tim23-1 conf inactive
COc1ccc(NC(=O)/C(C#N)=C/c2ncc([N+](=O)[O-])n2C)c(OC)c1	tim10-1 inh 58, tim23-1 inh 84 | tim10-1 confirm 66 | tim23-1 conf 81
N#C/C(=C\c1cc2c(cc1Br)OCO2)C(=O)NCC1CCCO1 (centres undefined)	tim10-1 inh 67, tim23-1 inh 87, TIM10 inh 65 | tim10-1 confirm 67 | tim10 confirm 72 | tim23-1 conf 78
O=C(/C(=C/O)N=Nc1ccccc1)c1ccc(Cl)cc1	tim10-1 inh 65, tim23-1 inh 79, PfHsp90 yeast 2 106, TIM10 inh 58 | tim10-1 confirm 49 | tim10 confirm 56 | tim23-1 conf 39
N#C/C(=C\c1ccc(Sc2ccc(Cl)cc2)o1)c1nc2ccccc2[nH]1	none (no result: tim10-1 inh, tim23-1 inh, TIM10 inh)
O=C(Oc1cccc2c(O)cccc12)c1ccccc1	tim10-1 inh 47, tim23-1 inh 79 (no result: PfHsp90 yeast 2) | tim10-1 confirm inactive | tim23-1 conf 50
CNC(C)C#Cc1ccc2c(=O)c3ccccc3oc2c1 (centres undefined)	tim10-1 inh 54, tim23-1 inh 58 | tim10-1 confirm 42 | tim23-1 conf 53
CCOC(=O)c1ccc(N=Cc2nc(-c3ccccc3)oc2OC(C)=O)cc1	tim10-1 inh 70.6, tim23-1 inh 57.9, TIM10 inh 45.4 | tim10-1 confirm 54.7 | tim10 confirm 68.1 | tim23-1 conf 83.5
CCOc1cccc(CNc2ccc(O)cc2)c1OCc1ccc(Cl)cc1	tim10-1 inh 43, tim23-1 inh 60 | tim10-1 confirm 32 | tim23-1 conf 59
COc1ccccc1C(=O)COC(=O)CNC(=O)c1ccc(Br)o1	none
Cc1ccc(C(=O)NC(C#N)=C(Cl)Cl)cc1	tim10-1 inh 51, tim23-1 inh 69, TIM10 inh 45 (no result: Mot1-301 SUMO, PfHsp90 yeast 2) | tim10-1 confirm 41 | tim10 confirm inactive | tim23-1 conf 62
O=C(Nc1ccccc1)Nc1n[nH]c2nnc(-c3ccccc3)c(-c3ccccc3)c12	none
CC(=O)Nc1ccc2nc(-c3ccc(Br)o3)[nH]c2c1	none
CCOC(=O)c1sc(NC(=O)CSc2nc(C)cc(-c3ccccc3)n2)c(C#N)c1C	none
CC(C)C(NS(=O)(=O)c1ccccc1)C(=O)N1CCN(C(=O)c2ccco2)CC1 (centres undefined)	none
COc1cc(OC)c(NC(=S)Nc2cc(Cl)cc(Cl)c2)cc1Cl	tim10-1 inh 54, tim23-1 inh 54, TIM10 inh 41 | tim10-1 confirm 53 | tim10 confirm inactive | tim23-1 conf 58
O=C(NC1CCCCCCC1)c1ccccc1O	tim10-1 inh 46, tim23-1 inh 65, TIM10 inh 49 | tim10-1 confirm 34 | tim10 confirm 46 | tim23-1 conf 60
O=C1CC(C(=O)N2CCCc3ccccc32)CN1c1ccc(F)cc1 (centres undefined)	none
COc1ccc(-c2oc3cccnc3c2C#CC2(O)CCCCC2)cc1	tim10-1 inh 48.2, tim23-1 inh 58.3, TIM10 inh 41.5 (no result: PfHsp90 yeast 2) | tim10-1 confirm inactive | tim10 confirm inactive | tim23-1 conf 47.6
Cc1cc(Cl)ccc1N=c1ssnc1Cl	tim10-1 inh 52.4, tim23-1 inh 59.5, PfHsp90 yeast 2 inconclusive | tim10-1 confirm 55.1 | tim23-1 conf 77.4
Fc1ccc(-n2cc(-c3ccccc3)c3c(=S)nc[nH]c32)cc1	tim10-1 inh 63, tim23-1 inh 65 | tim10-1 confirm inactive | tim23-1 conf inactive
Cc1cccn2c(=O)c(C(=O)NC3CCCCC3)c(O)nc12	tim10-1 inh 43, tim23-1 inh 55 | tim10-1 confirm inactive | tim23-1 conf 44
COc1cc(SC)ccc1C(=O)Nc1nc2ccccc2[nH]1	tim10-1 inh 90, tim23-1 inh 93, PfHsp90 yeast 2 96, TIM10 inh 88 | tim10-1 confirm 91 | tim10 confirm 88 | tim23-1 conf 94
COc1ccc(CC(=O)Oc2ccc(C(C)C)cc2)cc1S(=O)(=O)N1CCOCC1	none
CC[C@H](C)[C@H](NC(=O)OCc1ccccc1)C(=O)OCC(=O)N1CCN(c2ccc(F)cc2)CC1	none (no result: tim10-1 inh, Mot1-301 SUMO, tim23-1 inh, TIM10 inh)
CN1Cc2c(N3CCOCC3)nc3sc(C(=O)c4ccc(Br)cc4)c(N)c3c2CC1(C)C	tim10-1 inh 58, tim23-1 inh 58 (no result: PfHsp90 yeast 2) | tim10-1 confirm inactive | tim23-1 conf 53
S=c1[nH]nc(-c2ccc(Cl)cc2)n1/N=C/C=C/c1ccco1	tim10-1 inh 45, tim23-1 inh 51 | tim10-1 confirm inactive | tim23-1 conf inactive
N#C/C(=C\c1ccccc1[N+](=O)[O-])C(=O)NCc1ccccc1	tim10-1 inh 49, tim23-1 inh 71, TIM10 inh 46 | tim10-1 confirm 54 | tim10 confirm 51 | tim23-1 conf 74
Cc1ccc(C(c2c(C)nn(-c3ccccc3)c2N)c2c(C)nn(-c3ccccc3)c2N)cc1	none
C=CCn1c(=O)/c(=C/c2ccc(Cl)cc2)s/c1=C(/C#N)c1nnc2n1CCCCC2	tim10-1 inh 57, tim23-1 inh 63, TIM10 inh 49 | tim10-1 confirm 33 | tim10 confirm 44 | tim23-1 conf 58
CCOC(=O)/C(=C/c1cn(C)c2ccccc12)NC(=O)c1ccccc1	none
Cc1cc(C)c2nc(NC(=O)C3CSC4(C)CCC(=O)N34)sc2c1 (centres undefined)	none
CC1=C(CC(=O)c2ccccc2)C(=O)c2ccccc2C1=O	tim10-1 inh 48, tim23-1 inh 64 (no result: PfHsp90 yeast 2) | tim10-1 confirm 42 | tim23-1 conf 69
CCOC(=O)C1Nc2ccccc2C2c3ccccc3CC12 (centres undefined)	tim10-1 inh 50, tim23-1 inh 59 | tim10-1 confirm 51 | tim23-1 conf 60
Cc1ccc(C)c(OCCCC(=O)O)c1	none
NC(=O)C1CCN(C(=O)c2ccc(OCC(=O)Nc3cccc(C(F)(F)F)c3)cc2)CC1	none (no result: PfHsp90 yeast 2)
Nc1nonc1-n1nnc(C(=O)N/N=C/c2cc(Br)ccc2O)c1CNc1ccccc1	tim10-1 inh 61, tim23-1 inh 51, TIM10 inh 48 | tim10-1 confirm inactive | tim10 confirm 54 | tim23-1 conf 54
CCN(CC)CCn1c2c(c(SCC(=O)Nc3ccc4c(c3)OCCO4)nc1=O)CCCC2	none
Cc1ccc(N=N/C(=C\O)C(=O)c2ccc(Cl)cc2)cc1	tim10-1 inh 48, tim23-1 inh 60, PfHsp90 yeast 2 107 | tim10-1 confirm 42 | tim23-1 conf 63
Cc1ccc(C(=O)Nc2nc3ccccc3[nH]2)cc1	none
